Measured values as given in the supplement of paper PMC3334620.
The full ranking holds about 33,000 sequences; the median of “E-score (-0.5 to 0.5)” is about -8e-05, and the highest 2% start at about 0.23. Only a selection was taken, and the highest values are over-represented in it overall.

These sequences were tested against T1, Nrg2 (UniProt P38082) (assay: PBM E-score (8-mer binding enrichment) (E-score (-0.5 to 0.5)); higher = stronger / more preferred TF binding). Details: protein concentration: 100 nM; construct: GST-full length.
T1 sequence: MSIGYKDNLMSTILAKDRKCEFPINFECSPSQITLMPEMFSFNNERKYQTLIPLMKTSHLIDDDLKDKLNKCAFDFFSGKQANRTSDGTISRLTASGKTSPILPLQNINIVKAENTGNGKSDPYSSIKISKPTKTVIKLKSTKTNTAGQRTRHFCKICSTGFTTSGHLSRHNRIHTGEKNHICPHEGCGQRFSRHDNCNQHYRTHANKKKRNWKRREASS
Procedure: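 Universal 'all 10-mer' protein binding microarrays (Agilent AMADID 015681) probed with GST-tagged S. cerevisiae TFs (full-length or DBD) made by in vitro transcription/translation (PURExpress), about 100-200 nM. Bound TF was detected with fluorescent anti-GST. Each ungapped 8-mer (which stands for itself and its reverse complement) is scored by the PBM enrichment score (E-score), a modified Wilcoxon-Mann-Whitney statistic from -0.5 to +0.5, computed with the Universal PBM Analysis Suite. Scale: above 0.35 generally sequence-specific binding.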
For GTTGGTCA, the “PBM E-score” value was 0.229.
GGAACAAA was tested, and the “PBM E-score” value was 0.263.
For ATATCCGA, the “PBM E-score” value was 0.235.
For TAAAACTA, the “PBM E-score” value was 0.0863.
CACGCAGC was tested, and the “PBM E-score” value was -0.0258.
In the case of ACCGCAAC, the “PBM E-score” value was 0.269.
AACCTTGC was tested, and the “PBM E-score” value was -0.0724.
AGTTTGCA was tested, and the “PBM E-score” value was -0.0668.
With AAGCTAAT the “PBM E-score” value was 0.11.
With AGTCCCTA the “PBM E-score” value was 0.0553.
In the case of CAAGGGTG, the “PBM E-score” value was 0.0522.
For CTACTGAG, the “PBM E-score” value was -0.00592.
For ATATAGTA, the “PBM E-score” value was 0.155.
In the case of ACCAAGTG, the “PBM E-score” value was -0.0903.
In the case of GGCGAACA, the “PBM E-score” value was -0.00418.
In the case of GTTAACTA, the “PBM E-score” value was 0.273.
With GTGGCAGA the “PBM E-score” value was -0.276.
In the case of CGGCTTGC, the “PBM E-score” value was 0.237.
For ACCGCAGA, the “PBM E-score” value was -0.0429.
With GGATACAA the “PBM E-score” value was 0.0295.
With GCAATACA the “PBM E-score” value was 0.298.
With CAAGACCG the “PBM E-score” value was -0.00525.
In the case of GACAGACC, the “PBM E-score” value was 0.0299.
In the case of CGAGGAAA, the “PBM E-score” value was 0.0442.
With CAGAGTAC the “PBM E-score” value was -0.112.
AATCATAT was tested, and the “PBM E-score” value was 0.0761.
With GTCCCGTA the “PBM E-score” value was -0.111.
GATCTTCA was tested, and the “PBM E-score” value was 0.0364.
ATGTGAGG was tested, and the “PBM E-score” value was -0.0251.
With ATTGCACC the “PBM E-score” value was 0.0876.
GCCTGACA was tested, and the “PBM E-score” value was -0.173.
CTACAGAA was tested, and the “PBM E-score” value was 0.0765.
With GACCAGTA the “PBM E-score” value was -0.174.
CAGGTCCA was tested, and the “PBM E-score” value was 0.0188.
With GTAACCCA the “PBM E-score” value was 0.229.
In the case of CGTCACAA, the “PBM E-score” value was 0.0516.
With ATGGACCC the “PBM E-score” value was 0.206.
CAAACAAC was tested, and the “PBM E-score” value was 0.14.
With CATGGGAA the “PBM E-score” value was 0.0176.
ATGCATCG was tested, and the “PBM E-score” value was 0.0353.
With GATTCGCA the “PBM E-score” value was 0.121.
With CCCGCCAA the “PBM E-score” value was -0.175.
AGGACTAA was tested, and the “PBM E-score” value was -0.0768.
With ATCTCGCA the “PBM E-score” value was 0.0354.
For ACCCAGGA, the “PBM E-score” value was -0.227.
In the case of CAGGTCTA, the “PBM E-score” value was -0.0487.
In the case of TGTCCGAA, the “PBM E-score” value was 0.143.
ATCTGCGA was tested, and the “PBM E-score” value was 0.0624.
TATATACA was tested, and the “PBM E-score” value was 0.207.
For CCGCAGAG, the “PBM E-score” value was -0.193.
For AGCGGGTC, the “PBM E-score” value was -0.21.
With AGGAACAC the “PBM E-score” value was 0.131.
In the case of CGAGACCC, the “PBM E-score” value was 0.263.
In the case of AACGACTC, the “PBM E-score” value was -0.253.
In the case of TTAATTAA, the “PBM E-score” value was 0.198.
In the case of ACGAATAG, the “PBM E-score” value was 0.0297.
For CCCAATAG, the “PBM E-score” value was 0.00098.
For GCTCGAGA, the “PBM E-score” value was -0.131.
For CAGGGACA, the “PBM E-score” value was 0.371.
In the case of AAGGGTGT, the “PBM E-score” value was 0.0853.
With CCATATCA the “PBM E-score” value was 0.00491.
ACGCGAAA was tested, and the “PBM E-score” value was 0.242.
In the case of CACTTCAC, the “PBM E-score” value was -0.0837.
CTCGATAC was tested, and the “PBM E-score” value was 0.245.
In the case of ATCCGAAC, the “PBM E-score” value was 0.0668.
In the case of CAAAGCAG, the “PBM E-score” value was 0.0557.
With GAGTCTCC the “PBM E-score” value was -0.178.
For GAGTCTGA, the “PBM E-score” value was -0.0871.
For GGCGCCTA, the “PBM E-score” value was -0.0964.
With AACCTCAG the “PBM E-score” value was 0.072.
With CATACATA the “PBM E-score” value was 0.219.
CGCATTGC was tested, and the “PBM E-score” value was 0.148.
With CAGACGAC the “PBM E-score” value was -0.0246.
In the case of TCAAATGA, the “PBM E-score” value was -0.0989.
AACTTTGG was tested, and the “PBM E-score” value was -0.0393.
In the case of GAGGGATA, the “PBM E-score” value was -0.145.
For GGCGACCA, the “PBM E-score” value was -0.146.
CCCACAAG was tested, and the “PBM E-score” value was -0.0136.
In the case of TCTTCTAA, the “PBM E-score” value was -0.0126.
In the case of AATCCCTC, the “PBM E-score” value was -0.0866.
ATAGTCGG was tested, and the “PBM E-score” value was -0.122.
With GCCGCAAC the “PBM E-score” value was 0.192.
ATTAAAAC was tested, and the “PBM E-score” value was 0.241.
In the case of AAGCGATT, the “PBM E-score” value was -0.0219.
For AGACCAAT, the “PBM E-score” value was -0.00568.
With ATCGAGCG the “PBM E-score” value was 0.229.
CTTAAAAC was tested, and the “PBM E-score” value was 0.0325.
CACAAAAA was tested, and the “PBM E-score” value was 0.131.
In the case of GAGGGCAC, the “PBM E-score” value was -0.111.
For GGCATAGA, the “PBM E-score” value was 0.0809.
In the case of ATAGGGTA, the “PBM E-score” value was 0.17.
With AGTTTGAA the “PBM E-score” value was 0.23.
For ATATCTCG, the “PBM E-score” value was 0.0423.
ATACCGAC was tested, and the “PBM E-score” value was -0.243.
AGAGGAAC was tested, and the “PBM E-score” value was -0.113.
In the case of CAGGGTCG, the “PBM E-score” value was 0.264.
AGTATATA was tested, and the “PBM E-score” value was 0.327.
For ATTCAGGC, the “PBM E-score” value was 0.106.
AACCCTTC was tested, and the “PBM E-score” value was 0.168.
In the case of AAGGGACT, the “PBM E-score” value was 0.123.
AGAATCAA was tested, and the “PBM E-score” value was 0.103.
With AATCTCGC the “PBM E-score” value was 0.235.
GAGGTTTA was tested, and the “PBM E-score” value was -0.00946.
For AGCTAGCG, the “PBM E-score” value was 0.00875.
GATATGGA was tested, and the “PBM E-score” value was 0.259.
For ATTATACA, the “PBM E-score” value was -0.00719.
With ATGAAGTC the “PBM E-score” value was -0.0277.
For AAACCGCA, the “PBM E-score” value was -0.0776.
In the case of AATGAAGG, the “PBM E-score” value was 0.0439.
With CATGTAGG the “PBM E-score” value was 0.092.
CCATGCAA was tested, and the “PBM E-score” value was 0.247.
ATTAAAAA was tested, and the “PBM E-score” value was 0.246.
For AAATTGGT, the “PBM E-score” value was 0.268.
In the case of GGATCTGA, the “PBM E-score” value was -0.0992.
In the case of GTGCCAAA, the “PBM E-score” value was -0.0122.
With TCCATCGA the “PBM E-score” value was -0.021.
For CCCAGGGA, the “PBM E-score” value was 0.124.
GAATTCGA was tested, and the “PBM E-score” value was 0.0262.
For ACCAGTCG, the “PBM E-score” value was -0.149.
AACACGAC was tested, and the “PBM E-score” value was 0.0492.
For TACTAATA, the “PBM E-score” value was 0.0648.
For TCAGACAA, the “PBM E-score” value was 0.0781.
GAGGGACA was tested, and the “PBM E-score” value was 0.0412.
For ACTATATC, the “PBM E-score” value was 0.182.
With AATTCGCC the “PBM E-score” value was 0.167.
AAATAGAT was tested, and the “PBM E-score” value was 0.27.
For CTCAGGGA, the “PBM E-score” value was 0.319.
GCCCAAGC was tested, and the “PBM E-score” value was 0.106.
CTCCCTGA was tested, and the “PBM E-score” value was 0.0641.
For TGAATTAA, the “PBM E-score” value was 0.273.
For GTACTAAA, the “PBM E-score” value was 0.121.
With AACTCGGA the “PBM E-score” value was 0.13.
With AGTTTCAC the “PBM E-score” value was 0.0923.
With GAGGCCGA the “PBM E-score” value was -0.0441.
For GAGGGTCA, the “PBM E-score” value was -0.227.
With ACGACCAA the “PBM E-score” value was -0.12.
With AGTATAAC the “PBM E-score” value was -0.131.
For AATATTCC, the “PBM E-score” value was 0.233.
In the case of CGCGCGAA, the “PBM E-score” value was 0.157.
With TCAGCTGA the “PBM E-score” value was 0.279.
With AGCTTTAC the “PBM E-score” value was -0.26.
In the case of ATCTAGAA, the “PBM E-score” value was -0.0175.
With GCACTAGA the “PBM E-score” value was -0.0716.
In the case of ACCAAGGA, the “PBM E-score” value was -0.0125.
For AACTACTC, the “PBM E-score” value was 0.184.
With ATTGATTG the “PBM E-score” value was 0.142.
For GAATAATA, the “PBM E-score” value was 0.238.
With CGCTTATC the “PBM E-score” value was -0.0744.
With ATTTATCA the “PBM E-score” value was 0.225.
AATTGAGG was tested, and the “PBM E-score” value was 0.0708.
AATAAAGA was tested, and the “PBM E-score” value was 0.0604.
With CGGCCGCA the “PBM E-score” value was 0.0157.
In the case of AACCCTGT, the “PBM E-score” value was 0.244.
TTCGCGAA was tested, and the “PBM E-score” value was 0.22.
AGATACAC was tested, and the “PBM E-score” value was 0.244.
For CAACCTAA, the “PBM E-score” value was 0.059.
For AAGCTATC, the “PBM E-score” value was 0.153.
ATTATCGG was tested, and the “PBM E-score” value was -0.142.
CAACAGGC was tested, and the “PBM E-score” value was -0.129.
With AGGGACAA the “PBM E-score” value was 0.228.
CGATTCGA was tested, and the “PBM E-score” value was 0.27.
For CCTGACTA, the “PBM E-score” value was 0.172.
AATTCAAC was tested, and the “PBM E-score” value was 0.256.
CTCACGCC was tested, and the “PBM E-score” value was 0.0298.
For ACTTGAAA, the “PBM E-score” value was -0.108.
With ATCGAGCC the “PBM E-score” value was -0.103.
For GACCCTGC, the “PBM E-score” value was 0.331.
In the case of CGACAATA, the “PBM E-score” value was 0.235.
For CCTCCAAA, the “PBM E-score” value was -0.0762.
With CAAGGGTC the “PBM E-score” value was 0.376.
For TCTCGCAA, the “PBM E-score” value was -0.0499.
In the case of ATTACAGC, the “PBM E-score” value was -0.18.
